Source: PubChem BioAssay (NMMLSC)
Sampled rows, rich in hits. Any-hit rate of the full collection: about 2.9%.
MEKK2 mut-MEK5 = signal of MEK5 binding to mutant human MEKK2 PB1 domain. bead flow cytometry, Alexa488-MEK5 binding to MEKK2 mutant. hit rate 0.35% among 290,000. percent response, % at 10 µM; in the data active = percent response above about 24%, passing the limit was not always enough
B2AR ag = agonists of human beta-2 adrenergic receptor inducing internalization; hit rate 0.43% among 340,000; Am2.2-beta2AR cells, FAP receptor internalization, flow cytometry; response, % (no concentration beside the values);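 active = response above a set limit, near 3 SD of response in nonfluorescent compounds, cut at about 42% in these data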
Target sequence (P07550 whole entry, looked up): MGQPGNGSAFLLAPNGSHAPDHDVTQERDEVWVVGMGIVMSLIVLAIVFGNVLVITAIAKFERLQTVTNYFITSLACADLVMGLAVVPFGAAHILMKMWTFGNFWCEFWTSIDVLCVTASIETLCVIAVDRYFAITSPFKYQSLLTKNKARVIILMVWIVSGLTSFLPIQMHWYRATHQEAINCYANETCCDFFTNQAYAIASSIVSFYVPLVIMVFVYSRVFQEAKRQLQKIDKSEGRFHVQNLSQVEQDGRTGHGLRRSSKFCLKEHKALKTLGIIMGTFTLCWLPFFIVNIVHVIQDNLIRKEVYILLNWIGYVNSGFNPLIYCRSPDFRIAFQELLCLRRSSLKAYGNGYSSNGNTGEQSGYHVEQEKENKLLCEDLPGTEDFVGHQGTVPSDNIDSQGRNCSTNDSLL
MEKK3 PB1 HTS = raises or lowers MEK5 binding to the human MEKK3 PB1 domain; Q99759; hit rate 1.4% among 290,000; bead-based flow cytometry, Alexa488-MEK5 binding to MEKK3; actives lie on both sides; 0 = blocked by unlabeled MEK5, 100 = vehicle; binding response (% of control), % at 10 µM;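 active = binding response more than 3 SD above or below the average of its plate-row segment, actives on both sides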;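 also: Alexa488 bead fluorescence after subtracting the streptavidin-only scavenger bead signal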
MEKK2 WT-MEK5 = raises or lowers MEK5 binding to wildtype human MEKK2 PB1 domain. AID 1531. bead flow cytometry, Alexa488-MEK5 binding to MEKK2 WT; actives lie on both sides. Q9Y2U5. hit rate 1.1% among 290,000. binding response (% of control), % at 10 µM; in the data active = binding response below about 67% or above about 130%
GRK2 inh = human GRK2 inhibition via aptamer displacement; bead flow cytometry, FAM-aptamer displacement from GRK2; hit rate 0.59% among 330,000; AID 488847; P25098; inhibition of aptamer binding, % at 10 µM;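 active = inhibition of aptamer binding above 40%, roughly 3 SD of noise, on plates passing a quality check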;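 also: median bead fluorescence of bound FAM aptamer so fluorescent compounds give negative values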
MEKK2wt confirm = raises or lowers MEK5 binding to wildtype human MEKK2, retest; shares compounds with MEKK3 PB1 HTS; bead flow cytometry, Alexa488-MEK5 binding to MEKK2 WT; actives lie on both sides; binding response (% of control), % at 10 µM; hit rate 2.4% among 5,900; AID 1892; in the data active = binding response below about 16% or above about 210%; inactive = in between
MEKK2mut confirm = signal of MEK5 binding to mutant human MEKK2, retest | shares compounds with MEKK3 PB1 HTS | bead flow cytometry, Alexa488-MEK5 binding to MEKK2 mutant | percent response, % at 10 µM | hit rate 2% among 5,900 | AID 1893; in the data active = percent response mostly above about 71%, no sharp cut-off; inactive = mostly below about 38%;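 also: higher means compound restores mutant binding toward wildtype level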
MEKK3 confirm = MEKK3-MEK5 PB1 inhibition, single concentration confirmation | binding response (% of control), % at 10 µM | shares compounds with MEKK3 PB1 HTS | bead flow cytometry, Alexa488-MEK5 binding to MEKK3; stronger effect = lower value | hit rate 1.8% among 5,900;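 active = binding response below 72% of control, or above a set upper limit, though filed actives all read lower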;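 also: 100% = DMSO only wells and 0% = binding blocked by excess unlabeled MEK5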
* = called active by the depositor; · = not tested or not shown; ! = a repeat was not active; [ ] = another dose, or the depositor's remark.

SMILES	MEKK2 mut-MEK5	B2AR ag	MEKK3 PB1 HTS	MEKK2 WT-MEK5	GRK2 inh	MEKK2wt confirm	MEKK2mut confirm	MEKK3 confirm
Cn1ncc(C(=O)Nc2ccc(Cl)cc2)c1C(F)(F)F	-32	-2	74*[inhibitor]	76	0	104	6	107
CCc1c(C)nc(N2CCN(c3ccc(Cl)cc3)CC2)[nH]c1=O	4	12	97	102	1	·	·	·
CCc1ccc(/C(C)=N/NC(=O)CNC(=O)/C=C/c2ccccc2OC)cc1	-3	2	102	102	0	·	·	·
CCOc1ccc(NC(=O)CSc2nc3c([nH]c4ccccc43)c(=O)n2C)cc1	0	-9	103	103	1	·	·	·
Clc1cccc(-c2ccc(C3Nc4cccc5cccc(c45)N3)o2)c1	·	11	·	·	3	·	·	·
CC1=C(C)CC(C(=O)Nc2nc(-c3ccc(C)cc3C)c(C)s2)C(C(=O)O)C1 (configuration not stated)	1	13	133*	104	0	104	3	101
S=C(Nc1cccc(Cl)c1)N(CCCN1CCCC1)Cc1cccn1Cc1ccc(Cl)cc1	8	27	105	262*	0	221*	63	114
CSCCC(NC(N)=O)C(=O)Nc1cccc(S(=O)(=O)N2CCOCC2)c1 (configuration not stated)	-9	-3	72*[inhibitor]	83	0	98	0	102
COc1cccc(CN2CCN(Cc3ccc(O)cc3)CC2CCO)c1 (configuration not stated)	-18	-2	46*[inhibitor]	65	0	113	16	111
COc1ccc(F)cc1Cn1nc(C(=O)O)c2ccccc2c1=O	-1	23	100	97	1	·	·	·
Cc1ccc(S(=O)(=O)Nc2ccc(NC(=O)Nc3cccc(C(F)(F)F)c3)cc2)cc1	54*	14	109	171*	0	176	36	97
CC(C)CC(NC(=O)C(COC(C)(C)C)NC(=O)C(Cc1ccc(O)cc1)NC(=O)C(CO)NC(=O)C(Cc1c[nH]c2ccccc12)NC(=O)C(Cc1cnc[nH]1)NC(=O)C1CCC(=O)N1)C(=O)N[C@@H](CCCN=C(N)N)C(=O)N1CCCC1C(=O)NNC(N)=O (some centres not stated)	7	·	117	120	·	·	·	·
Nc1cc(N2CCOCC2)c(Cl)cc1[N+](=O)[O-]	-2	2	73*[inhibitor]	95	4	97	-2	103
N=c1n(Cc2ccccc2)c2ccccc2n1CC(O)COc1ccc(Cl)cc1Cl (configuration not stated)	63*	29	111	220*	·	172	30	97
O=C(NCCCn1ccnc1)c1ccc(S(=O)(=O)N2CCCCCC2)cc1	5	-2	96	96	0	·	·	·
CC1=C(C(=O)Nc2ccccc2)C(c2ccc(Cl)cc2)n2c(s/c(=C/c3cccc(OCC(=O)O)c3)c2=O)=N1 (configuration not stated)	-28	9	89	40*[inhibitor]	2	99	-6	99
COc1ccccc1N=Cc1nc(-c2ccccc2)oc1OC(C)=O	-1	7	84	85	0	·	·	·
Cc1nc2cc(C(=O)OCC(=O)NC3CCS(=O)(=O)C3)ccc2n1-c1ccccc1 (configuration not stated)	8	-2	106	109	0	·	·	·
Clc1ccccc1CO/N=C1\CCCc2nonc21	-3	4	95	96	1	·	·	·
Cc1ccc(CNC(=O)Cn2c(=O)c3sccc3n(Cc3ccc([N+](=O)[O-])cc3)c2=O)cc1	0	-5	163*	107	0	104	1	100
CC1CCc2nc3ccc(S(=O)(=O)N4CCC(C(=O)N5CCCCC5)CC4)cc3c(C(=O)O)c2C1 (configuration not stated)	6	-9	114	116	2	·	·	·
COc1ccc(OC)c(/C=N/NC(=O)CCc2c(C)n[nH]c2C)c1	-14	0	71	76	2	·	·	·
COC(=O)/C=C1\C(=O)N(c2nc3ccc(OC)cc3s2)C(=S)N1c1ccc(F)cc1	·	·	·	·	1	·	·	·
O=C(c1cc(-c2ccc(Cl)cc2)n[nH]1)N1CCN(C(=O)c2ccco2)CC1	-2	-12	95	98	0	·	·	·
O=C(C(Cl)c1ccccc1)N1CCOCC1 (configuration not stated)	4	1	99	98	0	·	·	·
SMILES	MEKK2 mut-MEK5	B2AR ag	MEKK3 PB1 HTS	MEKK2 WT-MEK5	GRK2 inh	MEKK2wt confirm	MEKK2mut confirm	MEKK3 confirm
COCC(C)NCc1cccc2ccccc12 (configuration not stated)	-13	2	96	82	2	·	·	·
COc1ccc(-c2nc(NC(=O)Cn3c(=O)oc4ccccc43)sc2C)cc1	1	5	143*	112	5	101	1	108
Cc1c(C(=O)Nc2ccc(Oc3ccccc3)cc2)sc2nc3n(c(=O)c12)CCC3	-10	12	77*[inhibitor]	87	0	99	-7	100
CCC(=O)OCC(=O)N=c1sccn1Cc1ccccc1Cl	12	-3	105	107	0	·	·	·
COc1ccc([C@@H]2[C@@H]3C(=O)N(C(C)(C)C)C(=O)[C@@H]3[C@]3(C)C(=O)N(c4cccc(Br)c4)C(=O)N23)cc1	-8	-3	101	92	0	·	·	·
O=c1c2c3nc4ccccc4nc3n(/N=C/c3ccncc3)c2ncn1-c1ccccc1	30	·	131*	121	0	98	-3	102
Clc1ccc(OCCOCCOc2cccc3cccnc23)c(Br)c1	1	-22	137*	109	0	111	16	114
CCOP(=O)(OCC)c1nc(-c2ccc(Cl)cc2Cl)oc1N1CCCCC1	-15	3	39*[inhibitor]	49	0	99	-3	103
COc1cccc(C(=O)COC(=O)c2n[nH]c(=O)c3ccccc23)c1	-12	-5	60*[inhibitor]	71	0	101	4	104
CC(=O)c1ccc(OCCCN2CCCCC2)cc1	1	-5	99	101	1	·	·	·
C#CCOCCOCCOCCNc1nc(N2CCN(C(=O)[C@H](CCC(=O)O)n3cc(C(N)Cc4ccc(O)cc4)nn3)CC2)nc(N2CCN(C(=O)[C@H](Cc3cc4ccccc4[nH]3)n3cc(C(N)[C@H](C)CC)nn3)CC2)n1 (some centres not stated)	38	0	112	153*	0	134	20	102
CCCNC(=O)N1CCN(S(=O)(=O)c2ccc3c(c2)OCCO3)CC1	·	1	·	·	0	·	·	·
O=C(NCc1ccc2c(c1)OCO2)C(C(=O)c1ccccc1)n1cc(Cl)ccc1=O (configuration not stated)	1	-3	132*	106	0	101	-3	102
Cc1cccc[n+]1CC(=O)N1c2ccccc2Sc2ccccc21	-8	-5	96	95	0	·	·	·
C=CCn1c(=O)c2c(nc(-n3nc(C)cc3C)n2C)n(C)c1=O	0	-2	101	102	0	·	·	·
CCC(=O)Nc1cccc(C(=O)/C=C/c2cccs2)c1	-1	2	115	99	0	·	·	·
